{"source": "PubChem BioAssay AID687014", "about": "(The Scripps Research Institute Molecular Screening Center, 2013)", "note": "Out of some 370,000 compounds screened, about 6,800 (1.8%) were called active. Only a selection was taken, and actives are over-represented in it overall. Unmarked numbers belong to inactive results.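 The calls were made as follows: active = activation above a cutoff set at the mean of all screened compounds plus 3 SD (cut at about 10% in these data); inactive = the rest.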"}
{"system": "Nuclear hormone receptor DAF-12 (Heterodera glycines), GAL4 fusion", "experiment": "hgDAF-12 GAL4 fusion reporter activation – cell-based, luminescence, HEK293, UAS-luciferase, primary screen (AID 687014);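 also: 0% = DMSO wells and 100% = sodium butyrate wells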", "conditions": "HEK293 GAL4-hgDAF12 UAS-luciferase reporter, agonist luminescence; at 6.8 µM; hits give high values; normalized to butyrate control"}
{"smiles": "Cc1ccc(-n2nc3cc(C)c(NC(=O)c4cccnc4)cc3n2)cc1", "activation": "3.33%"}
{"smiles": "CN1CCN(NC(=O)c2ccc(S(=O)(=O)N3CCCCCC3)cc2)CC1", "activation": "-0.88%"}
{"smiles": "COc1ccc(N=C(C)c2sc3ccccc3c2O)cc1", "activation": "13.8% (active)"}
{"smiles": "O=C(COC(=O)CNC(=O)c1ccccc1F)NCC(F)(F)F", "activation": "-2.85%"}
{"smiles": "O=C(CSc1nnc(-c2cccc(Cl)c2)n1Cc1ccco1)Nc1ccc(OCc2ccccc2)cc1", "activation": "-1.62%"}
{"smiles": "O=C(NC(=S)NC1CCCCC1)c1ccc(Cl)cc1", "activation": "14.2% (active)"}
{"smiles": "CN1C(=O)C2CC(O)C(SC3CC4C(=O)N(C)C(=O)C4CC3O)CC2C1=O", "note": "(stereo not drawn)", "activation": "-0.94%"}
{"smiles": "Cc1cccc(NC(=O)N(Cc2cc3cc(C)cc(C)c3[nH]c2=O)CC2COCCO2)c1", "note": "(stereo not drawn)", "activation": "11.3% (active)"}
{"smiles": "O=C(CN1C(=O)c2ccccc2S1(=O)=O)N1CCc2ccccc21", "activation": "-10.8%"}
{"smiles": "O=C(NC1CCCC1)c1cc(-c2ccccc2)on1", "activation": "36.2% (active)"}
{"smiles": "N#CCSc1nc2ccc(N3CCOCC3)cc2c(=O)n1CCc1ccccc1", "activation": "-1.34%"}
{"smiles": "Oc1oc(-c2ccccc2Br)nc1/C=N/c1ccccn1", "activation": "10.8% (active)"}
{"smiles": "O=C(C1CCN(S(=O)(=O)c2ccccc2)CC1)N1CCN(C2CCCCC2)CC1", "activation": "-4.1%"}
{"smiles": "Cc1ccc(C(=O)Nc2ncccc2C)cc1S(=O)(=O)N1CCOCC1", "activation": "1.72%"}
{"smiles": "COC(=O)C[C@@H]1CC[C@@H]2[C@H](COc3ccc(NC(=O)c4cccc(F)c4)cc3C(=O)N2C)O1", "activation": "7.18%"}
{"smiles": "Cc1ccc(C(=O)C(=S)N2CCOCC2)cc1", "activation": "3.06%"}
{"smiles": "Cc1ccc(C(=O)Nc2ccc(C)c(S(=O)(=O)N(C)C)c2)s1", "activation": "17.3% (active)"}
{"smiles": "O=S1(=O)c2ccc(N3CCN(Cc4ccccc4F)CC3)cc2Oc2ccccc2CN1Cc1cn(Cc2ccc(Cl)cc2)nn1", "activation": "0.48%"}
{"smiles": "COC(=O)c1ccc(NC(=S)NN2CCOCC2)cc1", "activation": "10.6% (active)"}
{"smiles": "COCCCNC(=O)C[C@H]1C[C@@]2(C(=O)OC)C(=C[C@H](C(C)(C)C)O[C@@H]2C)N(Cc2ccc(Cl)cc2Cl)C1=O", "activation": "-0.78%"}
{"smiles": "COC[C@@H]1CCCN1c1ccc2c(c1)O[C@H](C)CCN(C1CC1)S2(=O)=O", "activation": "1.95%"}
{"smiles": "COc1ccccc1NC(=O)C(C)OC(=O)c1ccc(-n2cnnn2)cc1", "note": "(stereo not drawn)", "activation": "-3.02%"}
{"smiles": "Cc1sc2ncnc(N3CCC(C(=O)Nc4ccc(F)cc4Cl)CC3)c2c1C", "activation": "-1.36%"}
{"smiles": "CCSc1ccccc1C(=O)Nc1ccc2c(c1)OCO2", "activation": "3.85%"}
{"smiles": "O=C(Nc1ccccc1)N1CCN(Cc2nc3ccccc3c(=O)[nH]2)CC1", "activation": "3.62%"}
{"smiles": "Cc1ccccc1CN1CCCCC(NC(=O)c2cccc(C#N)c2)C1=O", "note": "(stereo not drawn)", "activation": "-2.73%"}
{"smiles": "N#Cc1c(-c2ccccc2)c(-c2ccccc2)n[nH]c1=O", "activation": "0.04%"}
{"smiles": "COc1cccc(-c2nc3cc(C)ccc3o2)c1", "activation": "17.6% (active)"}
{"smiles": "CNS(=O)(=O)c1ccc(NC(=O)Nc2ccc3c(c2)OCO3)cc1", "activation": "18.5% (active)"}
{"smiles": "COc1cccc(CNC(=O)C2CCCN(c3nc4ccccc4o3)C2)c1OC", "note": "(stereo not drawn)", "activation": "1.01%"}
{"smiles": "C=CCN=C1NC(c2ccccc2)C(C(=O)OC)=C(C)N1Cc1ccc(C(F)(F)F)cc1", "note": "(stereo not drawn)", "activation": "0.51%"}
{"smiles": "Cc1cccc(NC(=O)/C=C/c2ccc3c(c2)OCO3)n1", "activation": "17.7% (active)"}
{"smiles": "COc1ccc2[nH]c(=O)c(CN(CC3CCCO3)C(=O)Nc3ccccc3)cc2c1", "note": "(stereo not drawn)", "activation": "-1.35%"}
{"smiles": "Cc1ccc(NC(=O)c2oc(=O)c3ccccc3c2-c2ccccc2)c(C)c1", "activation": "2.59%"}
{"smiles": "C=CCN1C(=O)[C@H](CC(=O)NCCCN2CCCC2=O)[C@@]2(C(=O)OCC)CCCC=C12", "activation": "-1.4%"}
{"smiles": "CC(=O)N1C[C@@H](CO)[C@@H](N(C)C(=O)C(C)(C)C)C[C@H]1c1ccccc1Br", "activation": "4.28%"}
{"smiles": "OC(c1ccccc1)c1nc(-c2cnc3ccccc3c2)cs1", "note": "(stereo not drawn)", "activation": "22.6% (active)"}
{"smiles": "O=C(NCCc1c[nH]c2ccccc12)c1cc2ccccc2oc1=O", "activation": "14.6% (active)"}
{"smiles": "O=C(NCCc1ccc(C(F)(F)F)cc1)c1ccc2c(c1)OCO2", "activation": "0.07%"}
{"smiles": "COC(=O)[C@]12C[C@H](CC(=O)NCc3cccc4ccccc34)C(=O)N(CCc3ccc(OC)c(OC)c3)C1=C[C@H](C1CCCC1)O[C@@H]2C", "activation": "-1.01%"}
{"smiles": "O=C(Nc1ccc(C2CC2(Cl)Cl)cc1)c1cccc([N+](=O)[O-])c1", "note": "(stereo not drawn)", "activation": "14.5% (active)"}
{"smiles": "Cc1ccc(/C=N/NC(=O)c2sccc2OCc2ccc(F)cc2)cc1", "activation": "3.63%"}
{"smiles": "Cc1ccc(OCCCC(=O)Nc2ccc3c(c2)OCCO3)cc1", "activation": "-2.83%"}
{"smiles": "CC(C)c1ccc(/C=C2\\NC(=O)NC2=O)cc1", "activation": "1.14%"}
{"smiles": "Cc1cc(C)c(C#N)c(SCC(=O)Nc2ccccc2)n1", "activation": "11.8% (active)"}
{"smiles": "O=C1Nc2ccccc2OC1CC(=O)N1CCCCCCC1", "note": "(stereo not drawn)", "activation": "3.97%"}
{"smiles": "COc1ccc(Nc2cc(=O)n(-c3ccccc3)c3c2c(=O)n(C)c(=O)n3C)cc1", "activation": "-1.79%"}
{"smiles": "O=C(c1ccncc1)N1CC[C@H]2[C@H](CCCN2Cc2ccc(F)cc2)C1", "activation": "5.55%"}
{"smiles": "Cc1ccc2c(c1)N(CC(=O)N1CCC(C)CC1)C(=O)c1cccnc1O2", "activation": "-1.52%"}
{"smiles": "O=C(CCSc1ccccc1)N1CCN(c2ccccc2F)CC1", "activation": "14.2% (active)"}
{"smiles": "CN(C)C(=O)c1ccc(NC(=O)COC(=O)c2cc3c(s2)CCCCC3)cc1", "activation": "2.42%"}
{"smiles": "COc1ccc(Cc2nc3ccc(C(=O)NCC4CCOCC4)cc3o2)cc1OC", "activation": "2.3%"}
{"smiles": "COc1ccc(-c2nc3n(c2Br)CCC3)cc1", "activation": "5.25%"}
{"smiles": "CCOc1cccc(C(=O)Nc2cnn(Cc3ccccc3)c2)c1", "activation": "2.99%"}
{"smiles": "CC(C)C[C@@H](NC(=O)[C@H]1CCCN1C(=O)Cc1ccccc1)C(N)=O", "activation": "1.33%"}
{"smiles": "CNC(=O)/C(=C\\C=C\\c1ccccc1)NC(=O)c1ccc([N+](=O)[O-])cc1", "activation": "1.17%"}
{"smiles": "CN1CCN(/N=C/c2ccc(-c3ccc([N+](=O)[O-])cc3)o2)CC1", "activation": "10.5% (active)"}
{"smiles": "CCC(=O)Nc1sc(C(=O)Nc2ccccc2)c(C)c1C(=O)OC", "activation": "13.4% (active)"}
{"smiles": "CCc1ccc(C(=O)NN=C2CCCCCC2)s1", "activation": "3.37%"}
{"smiles": "Cc1cnc(NC(=O)Cn2cnc3c2c(=O)n(C)c(=O)n3C)s1", "activation": "-0.21%"}
{"smiles": "O=C(Nc1cccc(F)c1)NC1CCCc2ccccc21", "note": "(stereo not drawn)", "activation": "-1.37%"}
{"smiles": "CC[C@H](C)[C@H]1CNC(=O)C(=O)N1CC1CCN(CCc2ccc(OC)c(OC)c2)CC1", "activation": "-1.21%"}
{"smiles": "CCOC(=O)c1c(NC(C)=O)sc2c(O)c(Br)ccc12", "activation": "1.29%"}
{"smiles": "CC(=O)c1ccc(Nc2nc(C(N)c3ccccc3)cs2)cc1", "note": "(stereo not drawn)", "activation": "2.66%"}
{"smiles": "CC(=O)Nc1ccc(NC(=O)c2ccc3c(c2)C(=O)N(c2ccccc2C)C3=O)cc1", "activation": "0.55%"}
{"smiles": "Cc1cc2c(C)nc(N/N=C/c3ccccc3)nc2o1", "activation": "4.01%"}
{"smiles": "COC(CNC(=O)[C@H](Cc1ccccc1)NC1(C(=O)NC2CCCCC2)CCCCC1)OC", "activation": "1.76%"}
{"smiles": "O=C(Nn1cnc2ccccc2c1=O)c1ccc([N+](=O)[O-])cc1Cl", "activation": "-0.41%"}
{"smiles": "CNc1cncc(-c2ccc(NS(C)(=O)=O)cc2)n1", "activation": "20.8% (active)"}
{"smiles": "COC(=O)[C@]12C[C@H](CC(=O)N3CCOCC3)C(=O)N(Cc3ccc(Cl)cc3Cl)C1=C[C@H](COCc1ccccc1)O[C@@H]2C", "activation": "-2.38%"}
{"smiles": "Cc1ccc(-c2noc(-c3ccccc3C(=O)NCC3CCCO3)n2)cc1", "note": "(stereo not drawn)", "activation": "3.26%"}
{"smiles": "CCN(CC)C(=O)CSc1nc2ccccc2o1", "activation": "4.9%"}
{"smiles": "COc1ccc(C2COC(=O)C2=N)c(NC(=O)c2ccccc2)c1", "note": "(stereo not drawn)", "activation": "4.88%"}
{"smiles": "O=C(Nc1ncccc1O)c1ccc(C(=O)c2ccccc2)cc1", "activation": "85% (active)"}
{"smiles": "COc1ccccc1CCn1cnc(-c2ccccc2)c1C(C)C", "activation": "-2.29%"}
{"smiles": "CCc1ccc(Oc2coc3cc(O)ccc3c2=O)cc1", "activation": "2.19%"}
{"smiles": "CC[C@@H](CCC(=O)N(c1ccccc1)c1ccccc1)C1CC1", "activation": "0.58%"}
{"smiles": "O=C(CCCOc1ccccc1)NNC(=O)c1ccc(Cl)cc1", "activation": "-0.32%"}
{"smiles": "CCCCCCCCN1C(=O)[C@@H](CC(=O)NCCCC)C[C@@]2(C(=O)OC)C1=C[C@H](C(C)(C)C)O[C@@H]2C", "activation": "0.13%"}
{"smiles": "COc1ccccc1NS(=O)(=O)c1ccc(C)c(C(=O)NNC(=O)c2csc(N3CCOCC3)n2)c1", "activation": "-0.05%"}
{"smiles": "CN1CCc2ccccc2C1Cc1ccccc1NC(=O)c1sc2ccccc2c1Cl", "note": "(stereo not drawn)", "activation": "5.85%"}
{"smiles": "Cn1c(=NC(=O)C2CC2)sc2cc(F)cc(F)c21", "activation": "14% (active)"}
{"smiles": "FC(F)(F)c1cccc(-c2cc3ccccc3nc2N2CCCC2)c1", "activation": "-1.35%"}
{"smiles": "Cc1nccn1CCC1CCCCN1C(=O)CCc1nnc(-c2ccsc2)o1", "note": "(stereo not drawn)", "activation": "-0.93%"}
{"smiles": "CN(Cc1ccccc1)C(=O)COC(=O)/C=C/c1ccc2c(c1)OCO2", "activation": "-1.56%"}
{"smiles": "COC(=O)C1=C(C)N(Cc2ccccc2C(F)(F)F)C(=NCC2CC2)NC1c1cccc(Cl)c1", "note": "(stereo not drawn)", "activation": "4.82%"}
{"smiles": "COc1cccc(-c2nnc(N(C)C(=O)c3ccno3)s2)c1", "activation": "3.08%"}
{"smiles": "COC(=O)C1CN(CCc2ccccc2)CCS(=O)(=O)N1Cc1ccc(F)cc1", "note": "(stereo not drawn)", "activation": "2.5%"}
{"smiles": "O=C(CN(C(=O)c1csnn1)c1cccc(Cl)c1)NC1CCCC1", "activation": "-1.27%"}
{"smiles": "Cc1ccccc1CN1CCCCC(NC(=O)Nc2ccccc2F)C1=O", "note": "(stereo not drawn)", "activation": "-3.67%"}
{"smiles": "O=C(Cn1c(N2CCN(C/C=C/c3ccccc3)CC2)nc2ccccc21)c1ccccc1", "activation": "-0.26%"}
{"smiles": "O=[N+]([O-])c1cc2ccccc2nc1-c1ccccc1", "activation": "4.98%"}
{"smiles": "O=C(OCc1nnc(-c2ccccc2)o1)c1ccc2c(c1)C(=O)N(CCc1ccccc1)C2=O", "activation": "-0.76%"}
